# Experimental data as given in PubChem BioAssay.
# The source made the active and inactive calls.
# Key:
# [1] = test system: PRMT1 (protein arginine N-methyltransferase 1); assay: PRMT1 binders on small-molecule microarrays, primary screen, biochemical, small-molecule microarray, 635 nm fluorescence (AID 1088); details: small-molecule microarray binding, higher = more signal;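 note: binding of Prmt1 protein to compounds spotted on small-molecule microarray slides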
# [2] = yeast growth modulation, basal conditions, primary screen, YJM789 clinical isolate, OD600, 24 h (AID 1089);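 note: growth of clinical yeast isolate S. cerevisiae YJM 789 seeded 1000 cells per well; test concentration not given here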; details: S. cerevisiae YJM789 growth, higher = more signal, called active from +8 up or from −8 down
# [3] = fission yeast growth modulation, primary screen, strain 972, OD600, 24 h, no modulator (AID 1090);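 note: basal condition with compound alone and no growth modifier present; test concentration not given here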; details: S. pombe 972 growth, higher = more signal, called active from +8 up or from −8 down
# [4] = S. cerevisiae growth modulation with rapamycin, primary screen, strain BY4716, OD600, 96 h (AID 1091); details: higher = more signal, called active from +8 up or from −8 down; note: test concentration not given here
# [5] = biological target: Torsin-1A-interacting protein 2 (Homo sapiens) (UniProt Q8NFQ8); assay: LULL1 binders on small-molecule microarray, primary screen, cell lysate, human LULL1 lysate, 635/667 nm fluorescence (AID 1092); details: hLULL1 lysate binding, 635 nm fluorescence, higher = more signal;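 note: probe is lysate of COS7 cells overexpressing human LULL1; score merges per-feature 667 nm fluorescence with signal-to-noise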
# [6] = E. coli growth modulation, two-sided OD650, primary screen, E. coli filamentation project, strain DRC41, 24 h (AID 1093); details: OD650, 24 h, higher = more signal, called active from +8 up or from −8 down;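 note: MC1000 strain lacking acrAB efflux and sulA so SOS filamentation is blocked; test concentration not given here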
# [7] = small-molecule microarray binders of probe aLefty2, primary screen, biochemical, biotinylated probe, 635/667 nm fluorescence (AID 1094); details: higher = more signal;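 note: score merges spot fluorescence near 667 nm with spot signal-to-noise ratio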
# [8] = test system: Noggin (protein binding on small-molecule microarray); assay: Noggin binders on small-molecule microarray, primary screen, biochemical, 635/667 nm fluorescence (AID 1095); details: 635 nm fluorescence, higher = more signal;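 note: score merges 667 nm feature fluorescence with signal to noise over triplicate slides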
# [9] = biological target: Neurogenic locus notch homolog protein 3 (Homo sapiens) (UniProt Q9UM47); assay: NOTCH3 binders on small-molecule microarray, primary screen, biochemical, 635/667 nm fluorescence (AID 1096); details: NOTCH3 binding, 635 nm fluorescence, higher = more signal
# [10] = small-molecule microarray binders of probe aEGFR, primary screen, biochemical, biotinylated probe, 635/667 nm fluorescence (AID 1097); details: higher = more signal;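 note: probe is a biotinylated anti-EGFR antibody binding compounds printed on slides; score combines fluorescence near 667 nm and signal to noise of each spot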
# [11] = test system: Plasmodium falciparum Sir2 (PF13_0152, Sir2A); assay: pfSir2 binders on small-molecule microarrays, primary screen, biochemical, small-molecule microarray, 635 nm fluorescence (AID 1098); details: small-molecule microarray binding, fluorescence 635 nm; higher = more signal;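 note: score merges spot fluorescence intensity with its signal-to-noise ratio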
# [12] = small-molecule microarray binders of probe aDKK1, primary screen, biochemical, biotinylated probe, 635/667 nm fluorescence (AID 1099); details: higher = more signal;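 note: score merges 667nm spot fluorescence with signal to noise across triplicate slides; reference of the scale not given here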
# [13] = small-molecule microarray binders of probe aCHRDL2, primary screen, biochemical, biotinylated probe, 635/667 nm fluorescence (AID 1100); details: higher = more signal
# [14] = splicing luciferase reporter signal modulators, primary screen, spliceosome inhibition project, cell-based, HEK293, splice +/- reporter (AID 1101); details: luminescence, 24 h, higher = more signal, called active from +8 up or from −8 down;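 note: HEK293 cells carrying a splicing-competent luciferase reporter gene; test concentration not given here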
# [15] = biological target: Fibroblast growth factor 10 (Homo sapiens) (UniProt O15520); assay: FGF10 binders on small-molecule microarrays, primary screen, biochemical, small-molecule microarray, 635 nm fluorescence (AID 1102); details: FGF10 binding, fluorescence 635 nm, higher = more signal
# [16] = test system: glycogen synthase kinase-3 (GSK3A per assay name; protocol says GSK3B); assay: GSK3 binders on small-molecule microarrays, primary screen, biochemical, small-molecule microarray, 635 nm fluorescence, GSK3A (AID 1103); details: small-molecule microarray binding, fluorescence 635 nm; higher = more signal; note: the record names both GSK3A and GSK3B
# [17] = biological target: Epidermal growth factor receptor (Homo sapiens) (UniProt P00533); assay: EGFR binders on small-molecule microarrays, primary screen, biochemical, small-molecule microarray, 635 nm fluorescence (AID 1104); details: EGFR binding, higher = more signal;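 note: score merges 667 nm emission intensity with spot signal to noise over triplicate slides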
# [18] = biological target: Follistatin-related protein 3 (Homo sapiens) (UniProt O95633); assay: FSTL3 binders on small-molecule microarrays, primary screen, biochemical, small-molecule microarray, 635 nm fluorescence (AID 1105); details: FSTL3 binding, higher = more signal;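 note: score merges emission near 667 nm and signal to noise per printed spot across three slides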
# [19] = biological target: Dickkopf-related protein 1 (Homo sapiens) (UniProt O94907); assay: DKK1 binders on small-molecule microarrays, primary screen, biochemical, small-molecule microarray, 635 nm fluorescence scan (AID 1106); details: DKK1 binding, higher = more signal;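 note: score merges emission near 667 nm with signal to noise over three replicate slides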
# [20] = test system: Inhibin beta A chain (activin A); assay: INHBA (activin A) binders on microarrays, primary screen, biochemical, small-molecule microarray, 635 nm fluorescence scan (AID 1107); details: small-molecule microarray binding, higher = more signal;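 note: mouse activin A protein probed at 4.33 µg/mL on printed slides; score merges bound-protein fluorescence near 667 nm with spot signal-to-noise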
# Chain of Follistatin-related protein 3 (Homo sapiens) (O95633 whole entry, looked up): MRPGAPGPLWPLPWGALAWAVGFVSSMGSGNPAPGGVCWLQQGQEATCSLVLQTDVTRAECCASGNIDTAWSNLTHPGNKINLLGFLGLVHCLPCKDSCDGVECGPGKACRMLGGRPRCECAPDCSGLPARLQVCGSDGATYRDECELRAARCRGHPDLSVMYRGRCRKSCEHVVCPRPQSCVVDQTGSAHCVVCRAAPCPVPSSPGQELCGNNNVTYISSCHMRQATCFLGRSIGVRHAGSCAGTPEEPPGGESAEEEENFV
# Chain of Dickkopf-related protein 1 (Homo sapiens) (O94907 whole entry, looked up): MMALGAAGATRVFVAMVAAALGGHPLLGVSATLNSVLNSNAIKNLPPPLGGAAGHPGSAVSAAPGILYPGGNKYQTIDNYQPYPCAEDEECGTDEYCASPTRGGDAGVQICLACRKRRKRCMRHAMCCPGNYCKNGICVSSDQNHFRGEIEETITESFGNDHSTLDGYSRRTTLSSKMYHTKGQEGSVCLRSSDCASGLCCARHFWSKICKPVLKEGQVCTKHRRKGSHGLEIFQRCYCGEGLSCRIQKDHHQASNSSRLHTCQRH
# Chain of Torsin-1A-interacting protein 2 (Homo sapiens) (Q8NFQ8 whole entry, looked up): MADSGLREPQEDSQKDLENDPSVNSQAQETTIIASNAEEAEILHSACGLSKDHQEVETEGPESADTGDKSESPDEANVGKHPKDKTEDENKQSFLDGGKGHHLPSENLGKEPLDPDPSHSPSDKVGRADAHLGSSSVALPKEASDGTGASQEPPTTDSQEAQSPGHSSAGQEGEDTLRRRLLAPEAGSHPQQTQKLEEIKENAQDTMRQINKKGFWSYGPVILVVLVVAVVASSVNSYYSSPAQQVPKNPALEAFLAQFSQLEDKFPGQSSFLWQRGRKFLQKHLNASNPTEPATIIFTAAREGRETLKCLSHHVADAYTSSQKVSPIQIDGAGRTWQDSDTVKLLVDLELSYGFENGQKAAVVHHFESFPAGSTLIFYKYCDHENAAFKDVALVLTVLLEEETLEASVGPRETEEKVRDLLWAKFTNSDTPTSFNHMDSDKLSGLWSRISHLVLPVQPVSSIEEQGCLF
# Chain of Fibroblast growth factor 10 (Homo sapiens) (O15520 whole entry, looked up): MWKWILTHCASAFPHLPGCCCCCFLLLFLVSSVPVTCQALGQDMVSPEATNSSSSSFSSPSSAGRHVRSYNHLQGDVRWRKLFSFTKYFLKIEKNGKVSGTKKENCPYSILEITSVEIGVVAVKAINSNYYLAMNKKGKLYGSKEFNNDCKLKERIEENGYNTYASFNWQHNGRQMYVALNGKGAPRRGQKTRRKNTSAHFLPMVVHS
# Chain of Epidermal growth factor receptor (Homo sapiens) (P00533 whole entry, looked up): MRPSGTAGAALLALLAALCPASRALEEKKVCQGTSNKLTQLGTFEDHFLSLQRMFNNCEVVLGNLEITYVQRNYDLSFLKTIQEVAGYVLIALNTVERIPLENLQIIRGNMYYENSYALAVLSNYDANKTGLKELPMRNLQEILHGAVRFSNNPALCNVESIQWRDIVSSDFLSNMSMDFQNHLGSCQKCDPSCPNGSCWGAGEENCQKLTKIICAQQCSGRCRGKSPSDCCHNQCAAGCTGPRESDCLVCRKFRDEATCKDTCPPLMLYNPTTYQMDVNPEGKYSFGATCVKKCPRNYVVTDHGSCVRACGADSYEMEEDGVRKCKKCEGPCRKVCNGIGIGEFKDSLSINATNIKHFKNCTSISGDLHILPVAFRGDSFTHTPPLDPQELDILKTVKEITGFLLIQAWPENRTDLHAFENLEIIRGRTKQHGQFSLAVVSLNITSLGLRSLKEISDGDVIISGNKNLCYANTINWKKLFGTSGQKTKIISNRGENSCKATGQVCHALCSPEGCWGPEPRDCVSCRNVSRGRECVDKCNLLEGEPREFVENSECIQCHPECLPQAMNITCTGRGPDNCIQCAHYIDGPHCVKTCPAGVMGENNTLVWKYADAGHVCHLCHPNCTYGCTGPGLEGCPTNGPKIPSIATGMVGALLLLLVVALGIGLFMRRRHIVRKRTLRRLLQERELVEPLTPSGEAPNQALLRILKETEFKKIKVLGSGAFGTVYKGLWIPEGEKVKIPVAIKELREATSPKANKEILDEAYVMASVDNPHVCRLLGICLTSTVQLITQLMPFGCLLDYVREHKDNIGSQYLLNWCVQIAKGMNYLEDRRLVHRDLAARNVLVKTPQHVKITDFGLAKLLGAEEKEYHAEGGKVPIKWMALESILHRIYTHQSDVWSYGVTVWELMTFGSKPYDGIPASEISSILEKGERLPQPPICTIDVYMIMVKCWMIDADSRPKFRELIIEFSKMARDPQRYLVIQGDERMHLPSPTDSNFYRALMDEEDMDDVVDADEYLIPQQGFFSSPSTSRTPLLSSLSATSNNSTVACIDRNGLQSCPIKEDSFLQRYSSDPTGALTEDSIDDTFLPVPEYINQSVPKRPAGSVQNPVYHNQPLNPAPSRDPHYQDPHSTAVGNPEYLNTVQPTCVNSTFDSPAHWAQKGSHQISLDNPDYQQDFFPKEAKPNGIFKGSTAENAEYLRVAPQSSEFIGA
# Chain of Neurogenic locus notch homolog protein 3 (Homo sapiens) (Q9UM47 whole entry, looked up): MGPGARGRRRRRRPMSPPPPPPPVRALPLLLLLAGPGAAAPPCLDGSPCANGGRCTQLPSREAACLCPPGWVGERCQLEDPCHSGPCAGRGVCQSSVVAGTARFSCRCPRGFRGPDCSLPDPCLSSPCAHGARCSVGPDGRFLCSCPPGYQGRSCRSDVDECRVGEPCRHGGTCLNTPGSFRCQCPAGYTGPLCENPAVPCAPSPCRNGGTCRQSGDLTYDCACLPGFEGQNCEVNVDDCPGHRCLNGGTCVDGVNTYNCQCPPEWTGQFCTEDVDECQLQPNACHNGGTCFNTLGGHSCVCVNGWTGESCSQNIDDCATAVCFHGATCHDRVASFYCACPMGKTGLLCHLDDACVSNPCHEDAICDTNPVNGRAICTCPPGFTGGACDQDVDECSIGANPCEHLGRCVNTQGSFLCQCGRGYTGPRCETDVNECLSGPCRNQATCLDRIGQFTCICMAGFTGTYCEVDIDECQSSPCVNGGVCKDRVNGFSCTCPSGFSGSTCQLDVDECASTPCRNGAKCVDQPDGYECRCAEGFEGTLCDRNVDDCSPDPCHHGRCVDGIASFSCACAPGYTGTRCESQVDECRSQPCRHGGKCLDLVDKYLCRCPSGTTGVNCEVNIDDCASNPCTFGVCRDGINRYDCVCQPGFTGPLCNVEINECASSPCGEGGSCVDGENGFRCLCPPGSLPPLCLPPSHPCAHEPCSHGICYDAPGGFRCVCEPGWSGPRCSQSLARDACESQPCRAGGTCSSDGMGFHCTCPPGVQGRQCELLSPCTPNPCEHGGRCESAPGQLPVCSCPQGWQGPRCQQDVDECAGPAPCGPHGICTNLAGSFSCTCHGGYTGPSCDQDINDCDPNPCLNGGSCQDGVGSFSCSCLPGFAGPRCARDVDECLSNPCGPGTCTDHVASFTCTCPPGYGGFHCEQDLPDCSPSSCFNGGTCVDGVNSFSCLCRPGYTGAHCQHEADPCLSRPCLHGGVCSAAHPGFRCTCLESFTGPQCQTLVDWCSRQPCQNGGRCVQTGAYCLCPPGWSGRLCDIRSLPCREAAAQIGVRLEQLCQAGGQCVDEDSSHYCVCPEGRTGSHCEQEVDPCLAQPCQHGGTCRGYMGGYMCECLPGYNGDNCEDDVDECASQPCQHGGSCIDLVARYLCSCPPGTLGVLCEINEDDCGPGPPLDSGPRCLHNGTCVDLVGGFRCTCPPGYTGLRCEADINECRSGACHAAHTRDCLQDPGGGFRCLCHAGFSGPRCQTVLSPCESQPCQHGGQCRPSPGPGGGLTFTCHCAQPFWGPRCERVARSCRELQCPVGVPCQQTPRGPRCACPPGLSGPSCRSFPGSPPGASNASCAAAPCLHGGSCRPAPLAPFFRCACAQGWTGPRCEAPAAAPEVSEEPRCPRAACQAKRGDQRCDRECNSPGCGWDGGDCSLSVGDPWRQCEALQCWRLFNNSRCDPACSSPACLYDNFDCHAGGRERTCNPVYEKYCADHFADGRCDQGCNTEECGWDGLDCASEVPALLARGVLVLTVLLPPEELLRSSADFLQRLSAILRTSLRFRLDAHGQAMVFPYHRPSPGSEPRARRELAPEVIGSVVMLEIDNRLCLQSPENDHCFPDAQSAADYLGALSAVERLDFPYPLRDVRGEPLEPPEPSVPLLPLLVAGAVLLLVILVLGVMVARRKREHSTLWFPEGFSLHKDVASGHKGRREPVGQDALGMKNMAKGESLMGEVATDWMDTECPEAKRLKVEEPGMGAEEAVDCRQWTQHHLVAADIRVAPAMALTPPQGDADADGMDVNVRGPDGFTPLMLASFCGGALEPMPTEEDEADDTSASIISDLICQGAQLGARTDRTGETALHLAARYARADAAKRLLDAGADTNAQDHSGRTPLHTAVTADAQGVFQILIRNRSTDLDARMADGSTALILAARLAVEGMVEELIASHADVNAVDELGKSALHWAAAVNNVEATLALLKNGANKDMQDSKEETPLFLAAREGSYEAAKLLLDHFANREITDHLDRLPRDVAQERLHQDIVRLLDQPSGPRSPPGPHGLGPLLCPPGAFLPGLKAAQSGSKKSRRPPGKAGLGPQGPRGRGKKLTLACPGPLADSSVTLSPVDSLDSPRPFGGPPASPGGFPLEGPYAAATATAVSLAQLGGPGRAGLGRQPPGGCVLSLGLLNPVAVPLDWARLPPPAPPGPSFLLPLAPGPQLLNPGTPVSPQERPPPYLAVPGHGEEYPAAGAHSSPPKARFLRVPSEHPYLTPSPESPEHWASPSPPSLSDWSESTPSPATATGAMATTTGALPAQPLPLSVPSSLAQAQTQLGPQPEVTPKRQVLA
SMILES,composite z-score [1],z-score [2],z-score [3],z-score [4],composite z-score [5],z-score [6],composite z-score [7],composite z-score [8],composite z-score [9],composite z-score [10],composite z-score [11],composite z-score [12],composite z-score [13],z-score [14],composite z-score [15],composite z-score [16],composite z-score [17],composite z-score [18],composite z-score [19],composite z-score [20]
CCCC[C@@H]1C[C@H]1[C@@H](NC(=O)c1cccs1)c1ccccc1C(F)(F)F,0.72,0.0064 (inactive),-1.94 (inactive),1.08 (inactive),3.12,-0.0873 (inactive),0.0864,-0.597,0.168,0.0695,0.67,0.445,0.49,-0.701 (inactive),-0.0251,1.23,-0.531,-0.697,-0.291,0.978
C=CCN1C(=O)[C@]2(CCC(=O)OC(C)(C)C)N=C(c3ccc(OCCCO)cc3)O[C@@H]2c2ccccc21,1.08,-2.22 (inactive),-1.56 (inactive),3.46 (inactive),2.02,1.06 (inactive),0.128,0.501,0.772,0.401,0.765,0.177,0.947,-1.82 (inactive),-0.184,0.298,0.348,0.635,0.384,1.18
COc1cc2c(cc1O)C(c1ccc(CN3CCCC3)cc1)N(Cc1cc3c(cc1Br)OCO3)CC2 (stereo not given),-0.137,-0.312 (inactive),-6.22 (inactive),-1.83 (inactive),0.502,-3.03 (inactive),-0.0576,-0.244,0.313,-0.176,-0.115,-0.106,-0.097,0.373 (inactive),0.41,-0.237,-0.186,0.583,-0.367,0.992
O=C(O)[C@@H]1C[C@@H]2C(=O)N3CCC[C@H]3C(=O)N2[C@@H]1c1ccc(O)cc1,1.56,-0.475 (inactive),-0.854 (inactive),0.0128 (inactive),1.34,2.46 (inactive),0.226,1.93,1.01,0.12,1.51,0.857,0.11,-2.2 (inactive),0.196,0.762,0.426,0.987,0.975,0.852
COc1ccc(CCNC(=O)[C@@H]2c3ccccc3C(=O)N(C3CCCCC3)[C@H]2c2ccc(CO)cc2)cc1,0.399,-0.395 (inactive),-0.838 (inactive),0.584 (inactive),3.07,-1.14 (inactive),-0.0671,-0.282,0.366,-0.0972,1.35,0.0099,0.692,0.43 (inactive),0.542,0.32,-0.227,0.0696,-0.487,0.177
CCCNC(=O)[C@@H]1c2ccccc2C(=O)N(Cc2ccc(OC(F)(F)F)cc2)[C@H]1c1ccc(CO)cc1,0.428,0.645 (inactive),0.0302 (inactive),-0.174 (inactive),2.12,0.937 (inactive),0.0286,-0.0211,0.0529,-0.0316,1.3,0.53,0.653,0.0883 (inactive),0.402,0.284,-0.0259,0.0777,0.0637,0.0914
COc1ccc([Si](C)(C)[C@H]2[C@H](CC(=O)N3CCC[C@H]3CO)O[C@@]3(C(=O)N(Cc4ccc(N5CCOC5=O)cc4)c4ccccc43)[C@@H]2C)cc1,1.56,-0.546 (inactive),0.0871 (inactive),-0.38 (inactive),2.31,1.08 (inactive),-0.0063,1.32,1.11,-0.0409,1.08,-0.214,-0.246,0.467 (inactive),1.22,1.14,0.737,1.06,0.672,0.378
CCCNC(=O)[C@@]1(Sc2ccc(C)cc2)CC(=O)N(C2Cc3ccccc3C2)[C@@H]1c1ccc(CO)cc1I,0.918,-0.452 (inactive),-1.32 (inactive),1.21 (inactive),1.28,0.761 (inactive),-0.0321,-0.287,-0.0184,-0.126,0.401,0.551,0.7,-0.272 (inactive),-0.189,-0.0794,-0.172,-0.268,-0.236,1.04
CC(C)N1C(=O)c2ccccc2[C@@H](C(=O)NCCN2CCOCC2)[C@@H]1c1ccc(CO)cc1,-1.01,0.696 (inactive),0.098 (inactive),0.673 (inactive),0.518,-0.589 (inactive),-0.0613,-0.465,-0.616,-0.212,-0.256,-0.005,0.917,-0.141 (inactive),-2.1,-1.05,-1.85,-1.01,-1.19,-0.0564
C=CC[C@@]1(C(=O)NCCCOC)N=C(c2ccc(OCCCO)cc2)O[C@@H]1c1ccccc1,1.24,-3.84 (inactive),-1.61 (inactive),-0.725 (inactive),3.37,0.734 (inactive),0.211,0.0729,-0.741,0.0353,1.7,2.31,1.36,-1.39 (inactive),0.311,0.326,-0.848,-0.439,-0.666,0.923
